The text below walks through data of PubChem BioAssay AID493074 (National Center for Advancing Translational Sciences (NCATS), 2011).

The other results are listed elsewhere or left out. Results filed as inconclusive are left out. Calls of active or inactive are those of the source. The call rests on the fitted dose curve; in most records, active means well fitted cell-killing curve with a large enough effect; inconclusive means small, poorly fitted or top-dose-only effect; inactive means no such curve, though single readings can be large or run the other way.

A short description of the experiment: H358 Cell Viability Secondary Assay for qHTS Assay for Epigenetic Modulators: Round 2. The settings on record: H358 NSCLC viability, ATP luminescence, 72 h. The source says: NIH Molecular Libraries Screening Centers Network [MLSCN] NIH Chemical Genomics Center [NCGC] MLSCN Grant: 1 X01 MH079860-01 Assay Provider: Elisabeth D. Martinez, University of Texas SW Medical Center NCGC Assay Overview: This secondary assay characterizes selected actives identified in the qHTS of the Locus Derepression (LDR) assay (PubChem AID 1865). The LDR assay detects the derepression of a GFP reporter that is stably integrated in a region of the genome of murine c127i mammary cells that is presumably silenced. Compounds that cause derepression of the locus to express GFP are identified by enumerating GFP positive cells using a laser-scanning microplate cytometer. Selected LDR actives were assayed for killing of H358 non-small cell lung carcinoma (NSCLC) cells. […] Cell viability was measured using a luminescence-based detection reagent that measures cellular ATP levels.
NCGC Assay Protocol Summary H358 cells were seeded at 125 cells/5 uL/well in white, solid bottom, 1536 well plates (Greiner). […] Plates were incubated 72 hours at 37deg C and 5% CO2, then 3.5 uL/well CellTiter-Glo(R) (Promega) detection reagent was added, plates were incubated at ambient temperature for 10 minutes and luminescence was measured by a ViewLux (Perkin Elmer) reader. […] A quantitative high-throughput screen identifies potential epigenetic modulators of gene expression. […]
`O=C1NC(=O)N(CCc2ccc(F)cc2)C(=O)/C1=C/C=C/c1ccccc1`: the Potency is 8.88 µM (active).
